The values that follow come from PMC5540273 (PLoS ONE, 2017).

Conditions in all cases: concentration: 1 μM,replicates: in singlicate; n = 1
The test system of experiment [1] is CSNK1G1.
For experiment [2], the system named is CSNK1G2.
Experiment [3] deals with CSNK1G3.
In experiment [4] the test system is CSNK2A1.
For experiment [5], the system named is CSNK2A2.
Experiment [6] concerns T1, CTK.
T1 construct: gene MATK

In experiment [7] the test system is DAPK1.
The test system of experiment [8] is DAPK2.
Experiment [9] has as its system DAPK3.
Experiment [10] relates to T2, DCAMKL1.
T2 construct: gene DCLK1

Experiment [11] has as its system T3, DCAMKL2.
T3 construct: gene DCLK2

Experiment [12] relates to T4, DCAMKL3.
T4 construct: gene DCLK3

Experiment [13] relates to DDR1.
For experiment [14], the system named is DDR2.
Experiment [15] concerns T5, DLK.
T5 construct: gene MAP3K12

The subject of experiment [16] is T6, DMPK2.
T6 construct: gene CDC42BPG

The subject of experiment [17] is DMPK.
The subject of experiment [18] is T7, DRAK1.
T7 construct: gene STK17A

Experiment [19] relates to T8, DRAK2.
T8 construct: gene STK17B

In experiment [20] the test system is DYRK1A.

Structures are written as SMILES.
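Note: KINOMEscan kinase panel screen.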

As to `CN1CCN(CCCNc2nccc(-c3c(-c4ccc(F)cc4)nn4cc(C(N)=O)ccc34)n2)CC1` [GW622475], the “%Inh” value in experiment [1] worked out at 27%; in [2], 0%; in experiment [3], 20%; in experiment [4], 1%; in experiment [5], 33%; in experiment [6], 1%. Also, the “%Inh” value was found to be 29% in [7]; 10% in [8]; 16% in [9]; 21% in experiment [10]; 0% in [11]; 7% in experiment [12]. Also, the “%Inh” value in experiment [13] was 100%; in [14], 82%; in [15] it was 0%; in experiment [16], 44%; in experiment [17], 0%; in experiment [18], 0%. The “%Inh” value is recorded as 17% in experiment [19] and 20% in experiment [20].

Regarding `Cc1ccc(Nc2ccnc(Nc3ccc4c(c3)CS(=O)(=O)C4)n2)cc1O.Cl` [GW579362], the “%Inh” value in [1] was found to be 10%; in [2], 0%; in [3] it was 19%; in [4], 63%; in experiment [5] it was 84%; in experiment [6], 25%. The “%Inh” value is reported as 63% in experiment [7]; 38% in experiment [8]; 70% in experiment [9]; 25% in [10]; 0% in experiment [11]; 0% in experiment [12]. For the same compound, the “%Inh” value in experiment [13] turned out to be 86%; in experiment [14], 78%; in experiment [15], 78%; in [16], 30%; in experiment [17] it was 0%; in experiment [18], 45%. The “%Inh” value in experiment [19] is 57%; in experiment [20], 38%.

For the compound `O=c1[nH]cc(-c2ccc(O)cc2)c2sc(-c3ccncc3)cc12` [GSK1033723], the “%Inh” value in experiment [1] is 23%; in [2] it was 0%; in [3] it was 13%; in [4], 9%; in [5], 24%; in experiment [6] it was 0%. Also, the “%Inh” value in experiment [7] was 19%; in [8] it was 27%; in [9], 30%; in [10], 8%; in experiment [11], 6%; in [12] it was 5%. In addition, the “%Inh” value in [13] is reported as 0%; in experiment [14] it was 25%; in [15], 12%; in [16], 17%; in experiment [17] it was 78%; in experiment [18], 31%. The “%Inh” value in [19] is given as 0%; in experiment [20], 90%.

In the case of `Cc1cccc(-c2nc(Nc3ccncc3)c3sccc3n2)n1` [GW869641], the “%Inh” value in experiment [1] is given as 0%; in [2], 1%; in [3], 13%; in experiment [4] it was 6%; in experiment [5] it was 30%; in experiment [6] it was 20%. The “%Inh” value in experiment [7] is recorded as 18%; in [8], 11%; in experiment [9] it was 36%; in experiment [10], 0%; in experiment [11], 21%; in [12], 18%. The “%Inh” value in experiment [13] stood at 55%; in [14] it was 66%; in experiment [15], 0%; in experiment [16], 98.5%; in experiment [17], 18%; in experiment [18], 2%. Also, the “%Inh” value was 13% in [19] and 20% in experiment [20].

Consider `CN(c1ccc2c(c1)nc(NCc1ccc(F)cc1)n2C)c1ccnc(Nc2ccc(CS(C)(=O)=O)cc2)n1.Cl` [GW813244], for which the “%Inh” value came out at 0% in [1]; 6% in experiment [2]; 0% in experiment [3]; 0% in experiment [4]; 24% in experiment [5]; 14% in experiment [6]. The “%Inh” value is listed as 5% in experiment [7]; 7% in experiment [8]; 0% in experiment [9]; 28% in experiment [10]; 0% in experiment [11]; 0% in [12]. Also, the “%Inh” value in [13] came out at 98.4%; in experiment [14], 100%; in experiment [15], 0%; in experiment [16], 0%; in [17] it was 0%; in [18] it was 15%. The “%Inh” value was determined as 7% in experiment [19] and 0% in experiment [20].

Consider `CCn1c(-c2nonc2N)nc2cncc(CNC3CCNCC3)c21.Cl` [SB-747651], for which the “%Inh” value is on record as 24% in [1]; 0% in [2]; 0% in experiment [3]; 0% in experiment [4]; 0% in [5]; 0% in [6]. Moreover, the “%Inh” value in experiment [7] came out at 41%; in [8], 0%; in experiment [9], 27%; in experiment [10], 7%; in [11] it was 0%; in experiment [12], 7%. For the same compound, the “%Inh” value in [13] was determined as 19%; in [14], 25%; in [15], 23%; in experiment [16] it was 0%; in [17], 27%; in experiment [18] it was 6%. The results for the “%Inh” value in experiment [19] and in experiment [20] were 0% and 56%, respectively.

For `C[C@@H](Oc1cc(-n2cnc3cc(-c4ccncc4)ccc32)sc1C(N)=O)c1ccccc1Cl` [GSK479719], the “%Inh” value in [1] came out at 13%; in experiment [2], 0%; in experiment [3], 23%; in [4], 0%; in experiment [5], 35%; in [6], 21%. Further, the “%Inh” value turned out to be 61% in experiment [7]; 30% in experiment [8]; 22% in experiment [9]; 0% in [10]; 3% in experiment [11]; 0% in experiment [12]. Further, the “%Inh” value in [13], in experiment [14], in [15], in experiment [16], in experiment [17] and in experiment [18] was 0% in each case. Also, the results for the “%Inh” value in [19] and in experiment [20] were 0% and 57%, respectively.

For the compound `CS(=O)(=O)c1cccc(CNc2nc(Nc3ccc4c(c3)[C@@H]3C[C@@H]4CNC3=O)ncc2C(F)(F)F)c1`, the “%Inh” value in experiment [1] is reported as 0%; in experiment [2], 23%; in [3], 81%; in [4] it was 34%; in [5], 64%; in experiment [6], 0%. Also, the “%Inh” value in experiment [7] turned out to be 27%; in experiment [8], 0%; in experiment [9], 9%; in experiment [10] it was 48%; in [11] it was 0%; in experiment [12], 0%. Also, the “%Inh” value in experiment [13] is listed as 0%; in experiment [14], 6%; in experiment [15], 9%; in experiment [16] it was 0%; in experiment [17], 0%; in [18], 96.3%. Also, the “%Inh” value in [19] is 96.4%; in experiment [20], 6%.
